Assay results published in article PMC7826789 (International Journal of Molecular Sciences, 2021).
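Also: KINOMEscan scanMAX binding as percent activity remaining versus control; lower means stronger binding.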

These molecules were tested on ABL1(E255K)-phosphorylated. Conditions: Compound Concentration (nM):1000.
`COc1cc(/C=N/Nc2ncnc3[nH]ncc23)ccc1O` [GW578748X] was tested, and the “Percent Control” value was 0.8%. With `NS(=O)(=O)c1ccc(N/N=C2\C(=O)Nc3ccc(-c4cnco4)cc32)cc1` [GW276655] the “Percent Control” value was 63%. In the case of `CN1CCN(C(=O)c2ccc(NC(=O)Nc3ccc(N(C)c4ccnc(Nc5ccc(CS(C)(=O)=O)cc5)n4)cc3)cc2)CC1.Cl` [GW830263A], the “Percent Control” value is reported as 38%. For `CCS(=O)(=O)c1ccc(OC)c(Nc2ncc(-c3cccc(OC)c3)o2)c1` [GW580509X], the “Percent Control” value was 5%. For `Cl.O=S1CCN(Cc2ccc(-c3ccc4ncnc(Nc5ccc(OCc6ccccc6)c(F)c5)c4c3)o2)CC1` [GW576924A], the “Percent Control” value was 100%. With `CC1=C(C(=O)Nc2ccc3[nH]ncc3c2)C(c2ccc3ccccc3c2)CC(=O)N1` (centres unmarked) [GSK270822A] the “Percent Control” value was 83%. For `COc1ccc2c(-c3ccnc(Nc4cccc(OC(F)(F)F)c4)n3)cnn2n1` [GW810372X], the “Percent Control” value was 100%. In the case of `Cl.O=C(Nc1ccc(Oc2ccc3[nH]c(NC(=O)c4ccco4)nc3c2)cc1)Nc1cc(C(F)(F)F)ccc1F` [GW683134A], the “Percent Control” value is reported as 39%. `CN(C)c1cc2c(Nc3ccc4c(cnn4Cc4ccccc4)c3)ncnc2cn1` [GW282974X] was tested, and the “Percent Control” value was 59%. In the case of `CCS(=O)(=O)c1ccc(OC)c(Nc2ncc(-c3cccc(F)c3)o2)c1` [GW621970X], the “Percent Control” value is reported as 6.7%. For `COc1cc(C)c(N(C)C(=O)CN(C)C)cc1Nc1nc(Nc2cccc(F)c2C(N)=O)c2cc[nH]c2n1` [GSK2219385], the “Percent Control” value was 95%. `Cl.c1ccc(Cc2nc3ccc(Nc4ncnc5ccccc45)cc3[nH]2)cc1` [GR269666A] was tested, and the “Percent Control” value was 100%. In the case of `COc1ccc2[nH]c3c4[nH]c5ccc(OC)cc5c4c4c(c3c2c1)C(=O)NC4=O` [GW296115X], the “Percent Control” value is reported as 64%. With `CCn1c(-c2nonc2N)nc2c(C#CC(C)(C)O)nc(OCCNC)cc21.Cl` [GSK949675] the “Percent Control” value was 98%. For `CN(C)CCNC(=O)Nc1ccc(N(C)c2ccnc(Nc3ccc(CS(C)(=O)=O)cc3)n2)cc1.Cl` [GW830900A], the “Percent Control” value was 82%. In the case of `NS(=O)(=O)c1ccc(N/N=C2\C(=O)Nc3ccc(C(=O)NCCc4c[nH]cn4)cc32)cc1` [GW300660X], the “Percent Control” value is reported as 100%. `C[C@@H](Oc1cc(-n2cnc3ccc(OC4CCN(C)CC4)cc32)sc1C(N)=O)c1ccccc1Cl` [GSK579289A] was tested, and the “Percent Control” value was 44%. `NS(=O)(=O)c1ccc(Nc2ncc(-c3ccccc3)o2)cc1` [GW572399X] was tested, and the “Percent Control” value was 81%. For `Cc1cc(O)cc(C)c1/C=C/c1cncc(C(N)=O)c1` [GW435821X], the “Percent Control” value was 6.8%. `COc1ccc2cc(-c3c(-c4ccncc4)nc(-c4ccc(S(C)(=O)=O)cc4C)n3C)ccc2c1` [SB-633825] was tested, and the “Percent Control” value was 80%. In the case of `COc1cc2ncn(-c3cc(O[C@H](C)c4ccccc4Cl)c(C(N)=O)s3)c2cc1OC` [GSK237701A], the “Percent Control” value is reported as 81%. In the case of `COC(=O)Nc1nc2ccc(Oc3ccc(NC(=O)Nc4cc(C(F)(F)F)ccc4F)cc3)cc2s1.Cl` [GW693917A], the “Percent Control” value is reported as 28%. For `COc1cc2ncnc(Nc3ccc4c(cnn4Cc4ccccc4)c3)c2cc1OC.Cl` [GW282449A], the “Percent Control” value was 100%. For `C/C(Nc1ccc(S(N)(=O)=O)cc1)=C1/C(=O)Nc2ccccc21` [GW335962X], the “Percent Control” value was 82%. `Cl.O=C(Nc1ccc(Oc2ccc3[nH]c(NC(=O)c4ccccc4)nc3c2)cc1)Nc1cc(C(F)(F)F)ccc1F` [GW709042A] was tested, and the “Percent Control” value was 83%. For `CCc1ccc(Oc2nccc(-c3c(-c4ccc(F)cc4)ncn3C3CCNCC3)n2)cc1` [SB-242719], the “Percent Control” value was 63%. In the case of `COc1cc(N2CCN(C(C)C)CC2)ccc1Nc1nc(Nc2ccc(F)cc2C(=O)NC[C@@H](O)CO)c2cc[nH]c2n1` [GSK1392956A], the “Percent Control” value is reported as 100%. With `O=C(Nc1n[nH]c2nc(-c3ccc(O)cc3)c(Br)cc12)C1CC1` [SB-725317] the “Percent Control” value was 26%. With `O=C1Nc2ccc(C(=O)c3ccco3)cc2C1=Cc1cc(Cl)c(O)c(Cl)c1` [GW406108X] the “Percent Control” value was 68%. In the case of `COc1cccc(-n2ncc3c(N/N=C/c4ccncc4)ncnc32)c1` [GW784752X], the “Percent Control” value is reported as 1.5%. `NS(=O)(=O)c1ccc(N/N=C2\C(=O)Nc3ccc(C(=O)NCc4ccncc4)cc32)cc1` [GW300657X] was tested, and the “Percent Control” value was 79%. With `Nc1ncnc2occ(-c3ccc(NC(=O)Nc4cc(C(F)(F)F)ccc4F)cc3)c12` [GW770249X] the “Percent Control” value was 78%.
